# Results as given in the supplement of paper PMC6555819.
# Columns and labels:
# Assay in all cases: PBM binding z-score (relative to random genomic background probes); higher = stronger binding; sequences stand for … in GC…GCGATTGACAGCGTAGAATGAAGG
# [1] = tested on: FXR:RXRa (NR concentration 270 nM, RXRa partner concentration 90 nM)
# In short: (§1)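 Each nuclear receptor dimer, without ligand, was incubated for 1 h on custom Agilent 4×180K protein-binding microarrays. Binding was detected with antibodies against each partner (one per run), and scanned fluorescence was regression-normalized. The binding z-scores are referenced to random human genomic background probes.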
# [2] = tested on: LXRa:RXRa (NR concentration 270 nM, RXRa partner concentration 90 nM)
# In short: as §1
# [3] = tested on: LXRa homodimer (NR concentration 270 nM)
# In short: as §1
# [4] = tested on: LXRb:RXRa (NR concentration 270 nM, RXRa partner concentration 90 nM)
# In short: as §1
# [5] = tested on: LXRb homodimer (NR concentration 270 nM)
# In short: as §1
# [6] = tested on: PPARa:RXRa (NR concentration 270 nM, RXRa partner concentration 90 nM)
# In short: as §1
# [7] = tested on: PPARg:RXRa (NR concentration 180 nM, RXRa partner concentration 90 nM)
# In short: as §1
# [8] = tested on: PPARg:RXRa 270nM:90nM, anti-RXR (NR concentration 270 nM, RXRa partner concentration 90 nM)
# In short: as §1
# [9] = tested on: PPARg:RXRa 30nM:10nM, anti-RXR (NR concentration 30 nM, RXRa partner concentration 10 nM)
# In short: as §1
# [10] = tested on: PPARg:RXRa 90nM:30nM, anti-RXR (NR concentration 90 nM, RXRa partner concentration 30 nM)
# In short: as §1
# [11] = tested on: PPARg:RXRa DBDmut IVT, anti-RXR (DBD mutation: RXRa K156A/R161A, NR concentration 270 nM, RXRa partner concentration 90 nM)
# In short: as §1
# [12] = tested on: PPARg:RXRa IVT, anti-PPARg (NR concentration 270 nM, RXRa partner concentration 90 nM)
# In short: as §1
# [13] = tested on: PPARg DBDmut:RXRa IVT, anti-PPARg (DBD mutation: PPARg1 K132A/R137A, NR concentration 270 nM, RXRa partner concentration 90 nM)
# In short: as §1
# [14] = tested on: PPARg DBDmut IVT, anti-PPARg (DBD mutation: PPARg1 K132A/R137A, NR concentration 270 nM)
# In short: as §1
# [15] = tested on: PPARg homodimer (NR concentration 180 nM)
# In short: as §1
# [16] = tested on: PXR:RXRa (NR concentration 270 nM, RXRa partner concentration 90 nM)
# In short: as §1
# [17] = tested on: PXR homodimer (NR concentration 270 nM)
# In short: as §1
# [18] = tested on: RARa:RXR (NR concentration 270 nM, RXRa partner concentration 90 nM)
# In short: as §1
# [19] = tested on: RARa homodimer (NR concentration 270 nM)
# In short: as §1
# [20] = tested on: RARb:RXRa (NR concentration 270 nM, RXRa partner concentration 90 nM)
# In short: as §1
Sequence,PBM binding z-score [1],PBM binding z-score [2],PBM binding z-score [3],PBM binding z-score [4],PBM binding z-score [5],PBM binding z-score [6],PBM binding z-score [7],PBM binding z-score [8],PBM binding z-score [9],PBM binding z-score [10],PBM binding z-score [11],PBM binding z-score [12],PBM binding z-score [13],PBM binding z-score [14],PBM binding z-score [15],PBM binding z-score [16],PBM binding z-score [17],PBM binding z-score [18],PBM binding z-score [19],PBM binding z-score [20]
CCTCGGAGGACACAAGGTCAGAGCTGTCCGCTTT,1.95,2.18,0.422,1.25,-0.693,2.17,0.424,1.15,-0.626,0.468,0.831,0.883,-1.16,-1.74,1.72,2.35,0.133,2.25,0.096,3.46
TGAATGAGGCTAAAGATCAGGGAACGTGGCGTCG,-0.481,-0.541,-0.699,-0.926,-0.646,1.97,2.96,4.9,3.03,4.67,-0.0886,1.02,0.37,-0.283,-0.62,-0.523,-0.778,-0.214,-0.864,0.177
TCTTGTAGATCAATAGAGGTTAAGAGAGTGCGCT,1.02,3.23,0.39,1.56,-0.263,1.97,0.0918,1.53,2.37,2.22,1.67,1.07,0.505,0.44,0.687,3.92,0.241,1.73,0.69,0.738
ACTCGGAGGACAAAGGTCAGAGCGACGCCAGTGA,4.14,4.3,1.14,3.61,0.216,4.97,7.85,6.9,5.06,7.27,0.874,3.53,-0.107,-0.757,3.73,4.04,0.438,4.89,0.829,4.57
AATACAGGGTCAGTAGGCCAGAGTAGGTACGAAT,3.97,3.63,0.625,2.61,0.737,4.47,5.91,5.01,1.93,3.86,3.22,4.8,1.82,0.929,1.97,1.86,0.246,2.94,1.18,3.92
ACTAGTTGGTCAGGTGAGGTCACACACAATTCGG,3.87,3.4,2.65,3.35,0.501,3.83,2.36,2.68,0.906,1.88,1.77,3.37,0.914,0.637,3.1,5.46,2.28,4.89,2,3.44
ACTAGCAGGCCTAGGGTCACTCAAGATTAGTCCG,1.77,1.89,-0.469,1.82,-0.871,2.81,1.99,3.41,1.39,2.89,-0.156,0.917,-0.943,-1.16,1.39,2.65,0.0787,3.09,-0.643,2.44
